Assay outcomes: PubChem BioAssay, National Center for Advancing Translational Sciences (NCATS)
DT40 TDP1 no CPT = qHTS for Inhibitors of human tyrosyl-DNA phosphodiesterase 1 (TDP1): qHTS in cells in absence of CPT. 15% of 420,000 active. Potency, µM (series often up to 46.2 µM), without a hit: at the highest dose activity change, negative = growth inhibition, actives largely listed as inhibitors. DT40 Tdp1-/- hTDP1 cells, no CPT, ATP luminescence, 48 h; further: on the % scale 0 is the no-effect control and ±100 the full control effect; nearly all actives have a fitted effect of over 55% in size
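Compound effects on proliferation are scored in DT40 Tdp1-/-;hTDP1 cells in the absence of CPT. ATP levels (CellTiter-Glo luminescence) are recorded after a ≥48 hr, 37 °C incubation.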
TDP1 cell CPT = DT40-hTDP1 cell growth loss with CPT; chicken DT40 Tdp1-/-;hTDP1 cells + 20 nM CPT, ATP luminescence, 48 h; Potency, µM (highest dose often 46.2 µM), for the others: top-dose activity change, negative = growth inhibition, most hits filed as inhibitors; AID 686979; 12% of 420,000 active; further: on the % scale 0 is the no-effect control and ±100 the full control effect; nearly all actives have a fitted effect of over 55% in size
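Chicken DT40 Tdp1-/- cells stably complemented with human TDP1 were seeded at 400 cells/well in medium containing 20 nM camptothecin, exposed to pin-transferred compounds, and grown at 37 °C for at least 48 hr. Viability was read as ATP luminescence.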
HepG2 tox = kills HepG2 cells in TGF-b inhibitor counter-screen; HepG2 CAGA-GFP viability, ATP luminescence, 18 h; Potency, µM (doses to about 46.1 µM), for the others: at the highest dose activity change, negative = cytotoxicity, most hits filed as cytotoxic; 0.76% of 410,000 active
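CellTiter-Glo luminescence gave cytotoxicity after 18 hours at 37 degrees C. The cells were HepG2 CAGA-GFP in 1% FBS DMEM, stimulated with 500 pg/mL TGF-beta after compound addition. %Activity was normalised to no-cell wells (complete cell-killing) and DMSO (no toxicity), and curves were fitted and classified.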
HT1080NT lethal = kills 2HG-producing HT-1080-NT fibrosarcoma cells; HT-1080-NT fibrosarcoma viability, CellTiter-Glo ATP luminescence, 48 h; Potency, µM (top dose mostly 46.1 µM), for inactives: at the highest dose activity, negative = less viability, hits mostly cytotoxic; 1.6% of 360,000 active;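 further: NT is the 2HG producing partner of a matched IDH1 knockdown line; 0% = DMSO-treated cells and -100% = media-only wells without cells; nearly all actives have a fitted effect of over 55% in size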
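Toxicity toward the 2HG-producing NT line was scored as %Activity, normalised to DMSO and no-cell wells, from CellTiter-Glo luminescence after 48 hours' treatment.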
TGFb inhibitor = TGF-b pathway inhibition. HepG2 CAGA-GFP TGF-b/SMAD3 reporter, GFP fluorescence, 18 h; TGF-beta stimulated, 500 pg/mL final. Potency, µM (series often up to 46.1 µM), for the others: at the highest dose activity, negative = inhibition, hits mostly inhibitors. 1.2% of 410,000 active. AID 588855; further: on the % scale 0 is the no-effect control and ±100 the full control effect; nearly all actives have a fitted effect of over 65% in size
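Inhibition was scored as loss of TGF-beta-induced (500 pg/mL final, 18 hours, 37 degrees C) GFP in HEPG2 cells carrying a CAGA-GFP reporter, in DMEM with 1% FBS. Well GFP was summed per cell; Activity was normalised to unstimulated and stimulated DMSO wells, then concentration-response fitting.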
HT1080 IDH1KD tx = kills HT-1080 cells with IDH1 knockdown. HT-1080 IDH1 knockdown viability, ATP luminescence, 48 h. Potency, µM (doses to about 46.1 µM), without a hit: top-dose activity, negative = toxicity, most hits filed as cytotoxic. 2% of 360,000 active;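 further: 0% = DMSO wells and -100% = cell-free medium wells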
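Assay cells: HT-1080 with IDH1 knockdown, 750 per well, RPMI/5% FBS. Exposure: 48 h at 37 °C following 2 h pre-incubation. Read: CellTiter-Glo luminescence; fitted concentration-response, curve class assigned.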
* hit, by the source's call; ? = inconclusive; nt = no result given. A selection: hits, their analogues and other compounds. The true share with any hit is near 17%. The call rests on the fitted dose curve; in most records, active means well fitted curve in the direction sought with a large enough effect; inconclusive means small, poorly fitted or top-dose-only effect, or another doubt; inactive means no such curve, though single readings can be large; an effect the other way counts as inactive or inconclusive. Potency means the concentration at half of the fitted maximal effect.

SMILES	DT40 TDP1 no CPT	TDP1 cell CPT	HepG2 tox	HT1080NT lethal	TGFb inhibitor	HT1080 IDH1KD tx
COc1ccc(C2CC(=O)Oc3c(C(CCN4CCOCC4)c4ccc5c(c4)OCO5)c(OC)cc(OC)c32)cc1 (stereo not drawn)	nt	nt	-41.0%	nt	-14.3%	nt
COc1cccc(CNC(=O)CSc2nc3ccc(C)cc3[nH]2)c1	-15.7%	?	-11.2%	-6.6%	-1.3%	-8.6%
CCOc1ccc(NC(=O)c2noc3c2CSc2ccccc2-3)cc1	-24.7%	-9.1%	-16.6%	nt	0.8%	nt
O=C(NCc1cccnc1)c1cc(C2CCCCN2C(=O)c2ccccc2)on1 (stereo not drawn)	?	?	-13.9%	?	-9.1%	9.2%
COc1ccc(-c2cc(C(=O)OCC(=O)N3CCCCC3)c3ccccc3n2)cc1OC	20.6µM*	?	2.2%	-3.2%	-0.5%	10.1%
CC(C)(C)c1ccc(-c2noc(CCC(=O)Nc3cccc(Cl)c3)n2)cc1	?	?	-16.3%	nt	-7.6%	nt
CCCCNC(=O)C1(C)CCCCN1Cc1ccc2ccccc2c1 (stereo not drawn)	?	23.1µM*	-4.7%	-29.0%	?	?
Cc1ccc(NC(=O)CC2SC3=NCCCN3C2=O)c(C)c1 (stereo not drawn)	16.4µM*	9.2µM*	-5.1%	1.2%	-3.8%	0.2%
O=C(c1ccc(Cl)cc1)N1CCN(c2ccnc3cc(Cl)ccc23)CC1	13µM*	?	1.6%	?	?	-27.5%
CC(C)c1ccc(Cn2ccc3c4c(N)nc(NC5CC5)nc4ccc32)cc1	3.35µM*	4.73µM*	nt	nt	nt	nt
CCOC(=O)C(=O)N=Nc1c(O)n(C)c2ccccc12	17.9%	-6.3%	10.4%	9.0%	-5.1%	9.4%
